{
  "source": "PubChem BioAssay AID504834",
  "about": "(National Center for Advancing Translational Sciences (NCATS), 2011)",
  "note": "The whole screen tested about 320,000 compounds, of which about 22,000 (6.9%) were called active. A call without a number means that no potency is given here. Another 27% or so got no clear call; they are omitted. The sample holds actives, similar compounds and a random draw of the others, so the mix is not that of the screen. Unmarked numbers belong to inactive results. Calls come from the whole dose curve; as a rule, active = well fitted inhibition curve with a large enough effect; inconclusive = small, poorly fitted or top-dose-only effect, or another doubt; inactive = no such curve, though single readings can be large or run the other way. Potency is the fitted concentration of half-maximal effect.",
  "data": [
    {"experiment": "Primary qHTS for delayed death inhibitors of the malarial parasite plastid, 96 hour incubation", "settings": "P. falciparum luciferase reporter growth; series mostly up to 28.7 µM", "how_it_was_run": "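Two parasite generations (96 h, 37 C, 5% CO2) of compound exposure in infected erythrocytes (0.05% parasitemia, 2% hematocrit). Luciferase-reporter P. falciparum; decreased luminescence indicates inhibited growth, aimed at apicoplast-acting delayed death.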", "values": [
      {"smiles": "Cc1ccc(-n2ncc3c2ncn2nc(-c4ccco4)nc32)c(C)c1", "Potency": "inactive"},
      {"smiles": "COc1ccc(C(=O)NCCn2nc(C)cc2C)cc1OC1CCN(C(C)=O)CC1", "Potency": "inactive"},
      {"smiles": "CN(C)CC(O)COc1ccc(C(C)(C)c2ccc(OCC(O)CN(C)C)cc2)cc1", "note": "(stereo unspecified)", "Potency": "inactive"},
      {"smiles": "O=C(N/N=C/c1cccnc1)c1ccc(NC(=O)c2ccc(F)cc2)cc1", "Potency": "inactive"},
      {"smiles": "O=C(NCC(=O)N1CCC2(CC1)NCCc1[nH]cnc12)c1ccc(Br)cc1", "Potency": "inactive"},
      {"smiles": "Cc1ccccc1-n1c(SCC(=O)NCc2cccs2)nnc1-c1ccncc1", "Potency": "inactive"},
      {"smiles": "CCc1nccn1CCC(=O)N1CCCC(N2CCN(c3ccccc3F)CC2)C1", "note": "(stereo unspecified)", "Potency": "inactive"},
      {"smiles": "CN1CCN(Cc2nc3c(c(=O)n(C)c(=O)n3C)n2Cc2cccc3ccccc23)CC1", "activity change, negative = inhibition": "2.21% [at 5.75 µM]"},
      {"smiles": "COc1ccc(NC(=S)N2CCc3cc(OC)c(OC)cc3C2)cc1", "Potency": "inactive"},
      {"smiles": "O=C(C1=C[C@H](c2coc3ccccc3c2=O)C[C@H](OCc2ccc(CO)cc2)O1)N1CCOCC1", "Potency": "inactive"},
      {"smiles": "CC(C)C[C@H](NC(=O)Nc1cccc(C(F)(F)F)c1)C(=O)O", "Potency": "inactive"},
      {"smiles": "CC(C)CC(CCc1ccccc1)OS(N)(=O)=O", "note": "(stereo unspecified)", "Potency": "inactive"},
      {"smiles": "O=C(Oc1ccc(Br)cc1)c1cccnc1", "Potency": "inactive"},
      {"smiles": "O=C(/C=C(O)/C=C/c1ccc(O)cc1)/C=C/c1ccc(O)cc1", "Potency": "inactive"},
      {"smiles": "COCC(C)OC(=O)c1c(N)n(CCCN2CCOCC2)c2nc3ccccc3nc12", "note": "(stereo unspecified)", "Potency": "inactive"},
      {"smiles": "CCOC(=O)c1ccccc1CN1C(=O)c2ccccc2S1(=O)=O", "Potency": "inactive"},
      {"smiles": "Cc1[nH]n(C(N)=S)c(=O)c1N=Nc1ccc(Cl)cc1Cl", "Potency": "inactive"},
      {"smiles": "Cc1c(Cl)c([N+](=O)[O-])nn1Cc1ccc(C(=O)N/N=C\\c2cc(Cl)ccc2O)o1", "Potency": "3.7 µM (active)"},
      {"smiles": "CN(CC(=O)Nc1c(Cl)cccc1Cl)C(=O)c1ccncc1", "Potency": "inactive"},
      {"smiles": "Clc1ccc2c(c1)C1=C(C(c3ccncc3)O2)C(c2ccc(Br)cc2)n2ncnc2N1", "note": "(stereo unspecified)", "Potency": "3.29 µM (active)"},
      {"smiles": "CCC(=O)N1CCCc2ccccc21", "Potency": "inactive"},
      {"smiles": "Cc1ccc(Sc2cc(C(=O)c3ccccc3C(=O)O)ccc2[N+](=O)[O-])cc1", "Potency": "inactive"},
      {"smiles": "Cn1c(=O)c2c(nc(SCCNS(=O)(=O)c3ccccc3)n2C)n(C)c1=O", "Potency": "14.7 µM (active)"},
      {"smiles": "COc1ccc(/C=C(\\NC(=O)c2ccccc2)C(=O)NCCN2CCOCC2)cc1OC", "Potency": "inactive"},
      {"smiles": "CN1CCN(S(=O)(=O)c2cccc(C(=O)Nc3cccc(S(N)(=O)=O)c3)c2)CC1", "Potency": "inactive"},
      {"smiles": "C=CCN(C(=O)Cn1ncc2c1-c1cc(C)ccc1OC2)c1ccccc1", "Potency": "9.28 µM (active)"},
      {"smiles": "Cc1ccc(-c2nc3c(cnn3-c3ccccc3)c(=O)o2)cc1", "Potency": "inactive"},
      {"smiles": "CCOC(=O)c1nnn(-c2nonc2OC)c1-c1ccccc1", "Potency": "inactive"},
      {"smiles": "COc1cccc(/C=N\\NC(=O)C2=NNC(=O)C2C)c1O", "note": "(stereo unspecified)", "Potency": "4.15 µM (active)"},
      {"smiles": "Cc1ccc(-c2c[n+](CC(=O)Nc3ccccc3)c3n2CCC3)cc1", "Potency": "3.7 µM (active)"},
      {"smiles": "COc1ccc2nc(N3CCN(C(=O)c4ccc([N+](=O)[O-])o4)CC3)sc2c1", "Potency": "0.738 µM (active)"},
      {"smiles": "O=S(=O)(NCCc1ccc(Cl)cc1)c1cccs1", "Potency": "inactive"},
      {"smiles": "COc1ccc2[nH]c3ccc(OC)cc3c2c1", "Potency": "inactive"},
      {"smiles": "O=C(O)c1ccccc1N=N/C(=N/Nc1cc(S(=O)(=O)O)ccc1O)c1ccccc1", "Potency": "inactive"},
      {"smiles": "CCCCC(=O)Nc1nc(C)c(-c2csc(Nc3ccc(Cl)cc3)n2)s1", "Potency": "3.29 µM (active)"},
      {"smiles": "CC(Cc1ccccc1)NCCC(c1ccccc1)c1ccccc1", "note": "(stereo unspecified)", "Potency": "14.7 µM (active)"},
      {"smiles": "COc1ccc(F)cc1C(=O)COC(=O)c1n[nH]c(=O)c2ccccc12", "Potency": "inactive"},
      {"smiles": "CCCN1CCN(CCCNC(=O)CN2C(=O)COc3ccccc32)CC1", "Potency": "inactive"},
      {"smiles": "Cc1ccc(Cn2ccc(NC(=O)c3cc(C(C)C)on3)n2)cc1", "Potency": "inactive"},
      {"smiles": "Cc1ccc(-n2c(C)cc(/C=C(\\C#N)C(=O)NCC3CCCO3)c2C)cc1", "note": "(stereo unspecified)", "Potency": "5.86 µM (active)"},
      {"smiles": "O=S(=O)(Cc1noc(-c2ccc(OC(F)(F)F)cc2)n1)c1ccc(F)cc1", "Potency": "inactive"},
      {"smiles": "Cc1nn2c(NCCN(C)C)c3c(nc2c1-c1ccccc1)CCC3", "Potency": "11.7 µM (active)"},
      {"smiles": "O=C(c1ccc2c(c1)OCO2)N1CCN(C(=O)c2ccco2)CC1", "Potency": "inactive"},
      {"smiles": "CC(=O)Nc1c2c(nn1-c1ccc(C)cc1C)CS(=O)C2", "note": "(stereo unspecified)", "Potency": "inactive"},
      {"smiles": "O=C(O)CSc1c2c(nc3cc(C(=O)Nc4cccc(C(F)(F)F)c4)ccc13)CCCC2", "Potency": "inactive"},
      {"smiles": "CC(CCN1CCN=C1N(C)C)c1ccccc1", "note": "(stereo unspecified)", "Potency": "inactive"},
      {"smiles": "COC(=O)c1ccc(/C=N/NC(=O)C(=O)N2CCCCCC2)cc1", "Potency": "inactive"},
      {"smiles": "Cc1ccc(-n2c(O)c(C=Nc3ccc(S(=O)(=O)Nc4ncccn4)cc3)c3ccccc3c2=O)cc1C", "Potency": "inactive"},
      {"smiles": "CC(C)(C)NC(=O)NCc1ccco1", "Potency": "inactive"},
      {"smiles": "COc1ccc(CCNC(=O)C2CCN(c3nn4c(=O)cc(C)nc4s3)CC2)cc1OC", "Potency": "inactive"},
      {"smiles": "C[C@@H]1O[C@@H](OC[C@H]2O[C@@H](Oc3c(-c4ccc(O)cc4)oc4cc(O)cc(O)c4c3=O)[C@H](O)[C@@H](O)[C@@H]2O)[C@H](O)[C@H](O)[C@H]1O", "Potency": "inactive"},
      {"smiles": "CCOC(=O)N1CCC(N2Cc3cccc(C(=O)Nc4c(C)cccc4CC)c3C2=O)CC1", "Potency": "inactive"},
      {"smiles": "S=C(NCc1ccc(Cl)cc1)NC1CCCCC1", "Potency": "inactive"},
      {"smiles": "CCCCOC(=O)Nc1sc2nc(C)cc(C)c2c1-n1cccc1", "Potency": "inactive"},
      {"smiles": "Cc1nc2nc(SCC(=O)NCc3ccco3)nn2c(C)c1Cc1ccccc1", "Potency": "10.4 µM (active)"},
      {"smiles": "Cc1cc(C(=O)NCCc2ccc(Cl)cc2)c(C)o1", "Potency": "inactive"},
      {"smiles": "CCN(CC(=O)Nc1c(F)cccc1F)C(=O)c1ccc(S(=O)(=O)N2CCCCC2)cc1", "Potency": "inactive"},
      {"smiles": "CCCn1nc(Oc2nc(NC(C)C)nc(N(C)C)n2)ccc1=O", "Potency": "inactive"},
      {"smiles": "COc1ccc(C(=O)OCC(=O)NCCCc2ccccc2)cc1OC", "Potency": "inactive"},
      {"smiles": "O=C(c1ccccc1)N1CCN(C(=O)N2CCCCC2)CC1", "Potency": "inactive"},
      {"smiles": "COc1cc(NC(=O)c2ccccc2)c(OC)cc1NC(=O)Cc1ccccc1", "Potency": "inactive"},
      {"smiles": "COc1cccc(CNC(=O)C2CC(=O)N(C3CCCCCCC3)C2)c1", "note": "(stereo unspecified)", "Potency": "inactive"},
      {"smiles": "O=C(Cc1ccccc1Cl)N1CCOCC1", "Potency": "inactive"},
      {"smiles": "O=C(Cc1cccc2ccccc12)NCCC1=CCCCC1", "Potency": "inactive"},
      {"smiles": "CN(C)c1ccc(C2N(C)C(=O)c3ccccc3N2C)cc1", "note": "(stereo unspecified)", "Potency": "inactive"},
      {"smiles": "COc1ccc([N+](=O)[O-])cc1-c1nc2ccccc2nc1-c1ccccc1", "Potency": "inactive"}
    ]}
  ]
}
